Results filed as inconclusive are left out. Active and inactive are the calls of the source. Unless noted, the call rests on the fitted dose curve; in most records, active means well fitted curve in the direction sought with a large enough effect in the repeat runs; inconclusive means weak or mixed curves; inactive means no such curve, though single readings can be large; an effect the other way counts as inactive or inconclusive.
What was measured:
[1] = qHTS assay for small molecules that induce genotoxicity in human embryonic kidney cells expressing luciferase-tagged ATAD5 - cell viability (AID 651634; calls by dose curve; further: nearly all actives have a fitted effect of over 25% in size); conditions: HEK293T ATAD5-luc cells viability, CellTiter-Fluor, 15.5 h; series mostly up to 83.3 µM
Method in brief: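 Cytotoxicity counterscreen in HEK293T cells bearing an ATAD5-luciferase reporter: live-cell protease activity measured by CellTiter-Fluor fluorescence after 15.5 hr compound exposure.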

[2] = qHTS assay for small molecule disruptors of the mitochondrial membrane potential - cell viability (AID 720634; calls by dose curve;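 further: human HepG2 liver cancer cells; nearly all actives have a fitted effect of over 20% in size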); conditions: HepG2 viability, ATP luminescence (CellTiter-Glo), 1 h; series mostly up to 83.2 µM
Method in brief: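 After overnight attachment at 37 C, HepG2 cells received compound or DMSO vehicle for 1 hr. Viability is then taken from ATP-driven luminescence following a 30 min room-temperature CellTiter-Glo step.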

[3] = qHTS assay for small molecule disruptors of the mitochondrial membrane potential (AID 720635); conditions: HepG2 mitochondrial membrane potential, Mito-MPS dye ratio; series mostly up to 83.2 µM
Method in brief: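 HepG2 cells (2,000/well) attached overnight at 37C, then took compound for 1 hr at 37C, 5% CO2. Mito-MPS dye was added for 30 min; fluorescence was read at 490/535 nm (monomers) and 540/590 nm (aggregates).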

[4] = qHTS assay to test for compound auto fluorescence at 460 nm (blue) in HEK293 cells (AID 720678); conditions: blue autofluorescence 405/460 nm; series mostly up to 91.3 µM
Method in brief: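 Auto fluorescence in the blue band was quantified as triamterene equivalency. HEK293 cells were seeded at 2,000/well, dosed after a 4-5 hr attachment, and kept overnight at 37C before the 405/460 nm reading.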

[5] = qHTS assay to test for compound auto fluorescence at 590 nm (red) in HEK293 cells (AID 720679); conditions: red autofluorescence 540/590 nm; series mostly up to 91.3 µM
Method in brief: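 Autofluorescence equivalency to Rose Bengal sodium, 540/590nm, in HEK293 cells exposed overnight to 23 nL compound per well.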

[6] = qHTS assay for small molecule agonists of the p53 signaling pathway - cell viability (AID 651633; calls by dose curve;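 further: p53RE-bla HCT reporter cells with a stable beta-lactamase p53 reporter; nearly all actives have a fitted effect of over 30% in size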); conditions: p53RE-bla HCT-116 viability, ATP luminescence, 16 h; series mostly up to 83.3 µM
Method in brief: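 p53RE-bla cells, seeded at 4,000 per well and rested 5 h at 37 C/5% CO2, received compounds in DMSO for 16 h at 37 C. CellTiter-Glo was then added, and luminescence was read after 30 min at room temperature to gauge cytotoxicity.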

[7] = qHTS assay to test for compound auto fluorescence at 590 nm (red) in HepG2 cells (AID 720674); conditions: HepG2 autofluorescence, red 540/590 nm, 1 h; series mostly up to 91.3 µM
Method in brief: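 Compound auto-fluorescence is scored relative to Rose Bengal sodium, measured at 540/590 nm in live HepG2 cultures after 1 hr compound contact (37 C, 5% CO2).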

[8] = qHTS assay to test for compound auto fluorescence at 535 nm (green) in HepG2 cells (AID 720675); conditions: green autofluorescence 485/535 nm, 1 h; series mostly up to 91.3 µM
[9] = qHTS assay for small molecules that induce genotoxicity in human embryonic kidney cells expressing luciferase-tagged ATAD5 (AID 651632); conditions: HEK293T ATAD5-luciferase induction, 16 h; series mostly up to 83.3 µM; further: nearly all actives have a fitted effect of over 15% in size
Method in brief: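 Increased luciferase signal from ATAD5-tagged reporter cells indicates DNA-damage-driven ATAD5 induction. HEK293T cells are treated for 16 hr at 37C before detection with Amplite.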
On the % scale 0 is the no-effect control and ±100 the full control effect.

COc1ccc2c(c1)c1c3n2CCN(C)C3=NCC1
inactive: Potency [1] | outcome [2] | Potency [3] | outcome [4] | outcome [5]

OC1OCCOC1O (stereo unspecified)
inactive: outcome [6] | Potency [1] | outcome [2] | outcome [7] | outcome [8] | outcome [4] | outcome [5]

CC(=O)CCC1=C(C)CCCC1(C)C
inactive: outcome [6] | Potency [1] | outcome [2] | Potency [3] | outcome [7] | outcome [8] | outcome [4]

CC(=O)Nc1ccc(OC(=O)c2ccccc2OC(C)=O)cc1
inactive: outcome [9] | Potency [1] | outcome [2] | outcome [7] | outcome [8] | outcome [4] | outcome [5]

ONc1ccccc1
inactive: outcome [9] | Potency [1] | outcome [2] | outcome [7] | outcome [8] | outcome [4] | outcome [5]

CCC(C)C(C)=O (stereo unspecified)
inactive: outcome [9] | outcome [6] | Potency [1] | outcome [7] | outcome [8] | outcome [4] | outcome [5]

C=Cc1ccc(C(C)(C)C)cc1
inactive: outcome [6] | Potency [1] | outcome [2] | outcome [7] | outcome [4]

O=C=NCC1CCCC(CN=C=O)C1 (stereo unspecified)
inactive: outcome [9] | outcome [6] | Potency [1] | outcome [2] | outcome [4]

C=CCN1C[C@H](C(=O)N(CCCN(C)C)C(=O)NCC)C[C@@H]2c3cccc4[nH]cc(c34)C[C@H]21
inactive: outcome [9] | outcome [6] | outcome [2] | outcome [7] | outcome [8] | outcome [4] | outcome [5]

CN(C)CCCO[C@@H]1[C@H]2OC(C)(C)O[C@H]2O[C@@H]1C(O)CO (stereo partly specified)
inactive: outcome [9] | Potency [1] | outcome [2] | Potency [3] | outcome [7] | outcome [8] | outcome [4] | outcome [5]

Fc1ccccc1
inactive: outcome [9] | outcome [6] | Potency [1] | outcome [2] | outcome [8] | outcome [4] | outcome [5]

CCC/C=C(\C=O)CC
inactive: outcome [9] | Potency [1] | outcome [2] | Potency [3] | outcome [7] | outcome [8] | outcome [4] | outcome [5]

COc1nc(N)nc2nc[nH]c12
inactive: outcome [6] | Potency [1] | outcome [2] | outcome [7] | outcome [8] | outcome [4] | outcome [5]

Cn1c(=O)c2c(ncn2CCO)n(C)c1=O
inactive: outcome [6] | Potency [1] | outcome [2] | Potency [3] | outcome [7] | outcome [8] | outcome [4] | outcome [5]

COc1c2occc2c(OC)c2c(=O)cc(C)oc12
inactive: Potency [1] | outcome [2] | fluorescence, relative to Rose Bengal [7] 0.0231% [at 18.6 µM] | fluorescence, % of triamterene [4] 0.0098% [at 18.6 µM]

Cc1ccc(C)c([N+](=O)[O-])c1
inactive: Potency [1] | outcome [2] | Potency [3] | outcome [7] | outcome [8] | outcome [4] | outcome [5]

C=C(C)C1CC=C(C)C(=O)C1 (stereo unspecified)
inactive: outcome [9] | outcome [6] | Potency [1] | outcome [2] | outcome [7] | outcome [4] | outcome [5]

CCNC(=O)NCc1cccc(Cl)c1
inactive: outcome [6] | Potency [1] | outcome [2] | Potency [3] | outcome [7] | outcome [8] | outcome [4]

CC(O)CC(C)O (stereo unspecified)
inactive: outcome [9] | Potency [1] | outcome [2] | outcome [8] | outcome [4] | outcome [5]

CCC(C)OC(C)CC (stereo unspecified)
inactive: outcome [9] | Potency [1] | outcome [2] | Potency [3] | outcome [7] | outcome [8] | outcome [4] | outcome [5]

O/N=C/C=N/O
inactive: outcome [6] | Potency [1] | outcome [2] | Potency [3] | outcome [8] | outcome [4] | outcome [5]

COP(=O)(O)OP(=O)(O)OC
inactive: outcome [6] | Potency [1] | outcome [2] | Potency [3] | outcome [7] | outcome [8] | outcome [4] | outcome [5]

CC(C)NCC(O)c1ccc2ccccc2c1 (stereo unspecified)
inactive: outcome [6] | Potency [1] | outcome [2] | Potency [3] | outcome [8] | outcome [4] | outcome [5]

CC(C)CO
inactive: outcome [9] | Potency [1] | outcome [2] | Potency [3] | outcome [7] | outcome [8] | outcome [4] | outcome [5]

C[C@H]1[C@@H](c2ccccc2)NC(=O)N1C
inactive: outcome [9] | outcome [6] | Potency [1] | outcome [2] | outcome [8] | outcome [4] | outcome [5]

CN(C)CCOC(=O)C(c1ccccc1)C1(O)CCCC1 (stereo unspecified)
inactive: outcome [9] | Potency [1] | outcome [2] | Potency [3] | outcome [7] | outcome [8] | outcome [4] | outcome [5]

C=CCOC(=O)CCCCCC
inactive: outcome [9] | Potency [1] | outcome [2] | outcome [7] | outcome [8] | outcome [4] | outcome [5]

COC(=O)c1cc(Cl)cc(Cl)c1
inactive: Potency [1] | outcome [2] | outcome [7] | outcome [8] | outcome [4] | outcome [5]

CO[Si](CCCn1c(=O)n(CCC[Si](OC)(OC)OC)c(=O)n(CCC[Si](OC)(OC)OC)c1=O)(OC)OC
inactive: outcome [6] | Potency [1] | outcome [2] | Potency [3] | outcome [7] | outcome [8] | outcome [4] | outcome [5]

CCCC(=O)Nc1ccc(OCC(O)CNC(C)C)c(C(C)=O)c1 (stereo unspecified)
inactive: outcome [9] | outcome [2] | fluorescence, relative to Rose Bengal [7] -0.376% [at 18.6 µM] | fluorescence, % of fluorescein control [8] -0.0898% [at 18.6 µM] | fluorescence, % of triamterene [4] 0.0234% [at 18.6 µM]

O=C1CCC(=O)N1Cl
inactive: outcome [9] | Potency [1] | outcome [2] | outcome [7] | outcome [8] | outcome [4]

— PubChem BioAssay (Tox21)
